The source made the active and inactive calls.
Experiments:
[1] = small molecules captured by biotinylated probe aFSTL3 – biochemical, small-molecule microarray, fluorescence 635/667, stem cell growth factor project, primary screen (AID 1064); conditions: higher = more signal;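 further: measures binding of the biotinylated anti-FSTL3 antibody to printed compounds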
[2] = binders from COS7 lysate, DM2A8 probe, primary screen, torsin A project, cell lysate, small-molecule microarray, fluorescence 635/667 (AID 1065); conditions: higher = more signal, COS7 lysate expressing mutant human TOR1A
[3] = small molecules captured by biotinylated probe aFGF2 – biochemical, small-molecule microarray, fluorescence 635/667, stem cell growth factor project, primary screen (AID 1067); conditions: higher = more signal;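 further: measures binding of biotinylated aFGF2 protein to printed compounds on slides; z-score merges feature fluorescence and signal-to-noise across triplicate slides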
[4] = small molecules captured by biotinylated probe aFGF10 – biochemical, small-molecule microarray, fluorescence 635/667, stem cell growth factor project, primary screen (AID 1071); conditions: higher = more signal;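 further: score merges 667 nm spot intensity and signal to noise from triplicate slides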
[5] = molecular target: Neurogenic locus notch homolog protein 2 (Homo sapiens) (UniProt Q04721); experiment: small molecules binding Notch2 protein – biochemical, small-molecule microarray, 635 nm fluorescence, stem cell growth factors, primary screen (AID 1073); conditions: higher = more signal
[6] = molecular target: Pro-neuregulin-1, membrane-bound isoform (Homo sapiens) (UniProt Q02297); experiment: small molecules binding neuregulin-1 protein – biochemical, small-molecule microarray, fluorescence 635/667, psychiatric disease protein project, primary screen (AID 1075); conditions: NRG1 binding, 635 nm fluorescence, higher = more signal;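 further: score combines 667 nm spot fluorescence with signal to noise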
[7] = test system: Neuregulin-1 EGF-like domain; experiment: small molecules binding NRG1 EGF domain – biochemical, small-molecule microarray, 635 nm fluorescence, primary screen (AID 1081); conditions: higher = more signal;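 further: binding of the protein to compounds printed on small-molecule microarray slides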
[8] = FRG1 expression reporter modulators in myotubes – cell-based, C2C12 myotubes, firefly/Renilla luciferase, luminescence, FRG1 inhibition for FSHD, primary screen (AID 1084); conditions: FRG1 promoter luciferase, higher = more signal, called active from +8 up or from −8 down
[9] = small molecules captured by biotinylated probe aFST – biochemical, small-molecule microarray, fluorescence 635/667, stem cell growth factor project, primary screen (AID 1086); conditions: higher = more signal;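 further: score merges 667 nm fluorescence with signal-to-noise of each printed compound spot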
[10] = binders of probe aHhip on microarray, primary screen, stem cell growth factor project, biochemical, small-molecule microarray, fluorescence 635/667 (AID 1087); conditions: higher = more signal;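 further: score merges spot fluorescence at 667nm with spot signal to noise ratio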

Chain of Pro-neuregulin-1, membrane-bound isoform (Homo sapiens) (Q02297 whole entry, looked up, the tested form may be a part, canonical isoform): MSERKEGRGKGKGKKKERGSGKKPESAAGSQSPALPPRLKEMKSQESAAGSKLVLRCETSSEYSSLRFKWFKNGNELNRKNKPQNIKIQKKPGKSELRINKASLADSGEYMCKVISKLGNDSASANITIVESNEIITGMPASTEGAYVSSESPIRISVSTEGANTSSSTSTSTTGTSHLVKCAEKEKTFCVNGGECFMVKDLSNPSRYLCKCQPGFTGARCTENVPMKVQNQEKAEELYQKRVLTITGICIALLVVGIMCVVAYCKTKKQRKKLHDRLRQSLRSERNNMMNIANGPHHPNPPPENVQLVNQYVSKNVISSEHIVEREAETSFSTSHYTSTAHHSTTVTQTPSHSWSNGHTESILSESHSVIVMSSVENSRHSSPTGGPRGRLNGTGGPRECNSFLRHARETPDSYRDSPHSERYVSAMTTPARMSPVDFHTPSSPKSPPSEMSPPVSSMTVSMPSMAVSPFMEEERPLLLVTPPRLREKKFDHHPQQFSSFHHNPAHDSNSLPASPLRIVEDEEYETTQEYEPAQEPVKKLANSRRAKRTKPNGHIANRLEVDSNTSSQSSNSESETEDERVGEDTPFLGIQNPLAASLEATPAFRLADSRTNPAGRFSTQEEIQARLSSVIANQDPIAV
Chain of Neurogenic locus notch homolog protein 2 (Homo sapiens) (Q04721 whole entry, looked up, canonical isoform): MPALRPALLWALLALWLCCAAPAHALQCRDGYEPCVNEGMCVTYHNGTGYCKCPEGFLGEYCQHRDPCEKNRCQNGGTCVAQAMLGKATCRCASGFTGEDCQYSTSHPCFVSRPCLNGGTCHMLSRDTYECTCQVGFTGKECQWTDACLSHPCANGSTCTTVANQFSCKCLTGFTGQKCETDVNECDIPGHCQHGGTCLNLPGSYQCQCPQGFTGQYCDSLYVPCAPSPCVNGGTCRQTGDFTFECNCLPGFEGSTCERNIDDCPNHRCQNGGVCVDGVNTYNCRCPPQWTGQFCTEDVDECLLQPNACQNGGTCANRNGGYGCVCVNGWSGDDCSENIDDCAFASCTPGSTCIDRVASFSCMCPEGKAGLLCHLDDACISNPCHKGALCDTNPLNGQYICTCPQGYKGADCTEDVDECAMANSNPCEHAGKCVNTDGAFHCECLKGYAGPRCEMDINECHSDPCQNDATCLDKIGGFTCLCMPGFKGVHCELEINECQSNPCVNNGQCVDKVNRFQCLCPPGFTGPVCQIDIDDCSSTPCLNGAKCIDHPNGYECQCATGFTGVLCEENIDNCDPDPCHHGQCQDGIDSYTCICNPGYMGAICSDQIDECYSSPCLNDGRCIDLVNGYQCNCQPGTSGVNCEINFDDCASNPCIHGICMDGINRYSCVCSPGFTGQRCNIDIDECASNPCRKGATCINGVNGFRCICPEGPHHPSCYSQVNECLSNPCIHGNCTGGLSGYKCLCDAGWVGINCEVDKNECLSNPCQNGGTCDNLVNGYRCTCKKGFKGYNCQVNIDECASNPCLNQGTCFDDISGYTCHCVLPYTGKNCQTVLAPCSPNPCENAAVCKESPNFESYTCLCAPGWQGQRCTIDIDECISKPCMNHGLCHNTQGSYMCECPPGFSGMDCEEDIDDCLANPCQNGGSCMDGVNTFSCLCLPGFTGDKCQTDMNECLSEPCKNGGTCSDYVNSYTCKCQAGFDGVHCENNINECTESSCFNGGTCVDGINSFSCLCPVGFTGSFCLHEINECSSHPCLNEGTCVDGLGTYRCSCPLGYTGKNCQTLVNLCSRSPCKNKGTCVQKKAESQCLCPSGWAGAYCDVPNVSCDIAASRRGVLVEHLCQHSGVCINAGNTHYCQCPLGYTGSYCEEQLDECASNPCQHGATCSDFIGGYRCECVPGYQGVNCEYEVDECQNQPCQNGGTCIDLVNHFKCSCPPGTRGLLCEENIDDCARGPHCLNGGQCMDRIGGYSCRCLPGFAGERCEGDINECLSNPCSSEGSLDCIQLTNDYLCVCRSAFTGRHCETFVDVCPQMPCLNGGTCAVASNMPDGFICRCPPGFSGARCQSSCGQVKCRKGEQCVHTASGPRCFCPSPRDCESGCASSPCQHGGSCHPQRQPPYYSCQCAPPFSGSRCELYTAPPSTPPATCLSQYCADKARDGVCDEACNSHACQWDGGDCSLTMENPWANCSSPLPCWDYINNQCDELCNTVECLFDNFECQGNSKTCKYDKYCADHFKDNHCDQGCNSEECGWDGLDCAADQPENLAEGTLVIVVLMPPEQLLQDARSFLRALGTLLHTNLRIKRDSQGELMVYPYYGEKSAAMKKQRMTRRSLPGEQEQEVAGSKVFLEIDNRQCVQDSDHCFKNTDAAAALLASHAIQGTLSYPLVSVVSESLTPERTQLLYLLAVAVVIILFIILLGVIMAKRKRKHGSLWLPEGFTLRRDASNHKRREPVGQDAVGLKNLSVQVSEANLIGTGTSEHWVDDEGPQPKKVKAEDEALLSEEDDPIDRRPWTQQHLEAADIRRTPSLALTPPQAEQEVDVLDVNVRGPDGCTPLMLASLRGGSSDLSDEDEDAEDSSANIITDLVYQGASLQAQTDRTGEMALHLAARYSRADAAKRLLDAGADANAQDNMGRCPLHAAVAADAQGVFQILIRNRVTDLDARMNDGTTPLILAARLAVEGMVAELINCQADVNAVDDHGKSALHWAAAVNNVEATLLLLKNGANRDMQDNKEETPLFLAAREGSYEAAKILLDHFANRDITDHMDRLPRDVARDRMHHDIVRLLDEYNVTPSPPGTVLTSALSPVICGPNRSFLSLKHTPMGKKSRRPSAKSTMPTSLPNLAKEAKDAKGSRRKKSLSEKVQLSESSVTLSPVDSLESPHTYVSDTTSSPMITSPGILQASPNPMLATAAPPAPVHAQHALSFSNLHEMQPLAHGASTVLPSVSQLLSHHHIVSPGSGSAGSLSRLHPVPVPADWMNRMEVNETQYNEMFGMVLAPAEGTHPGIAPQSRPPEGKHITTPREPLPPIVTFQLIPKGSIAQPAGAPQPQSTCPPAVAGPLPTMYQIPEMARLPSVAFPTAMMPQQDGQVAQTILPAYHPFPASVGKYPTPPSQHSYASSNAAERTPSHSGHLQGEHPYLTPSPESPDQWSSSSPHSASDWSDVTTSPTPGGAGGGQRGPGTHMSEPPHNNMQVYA

| SMILES | composite z-score [1] | composite z-score [2] | composite z-score [3] | composite z-score [4] | composite z-score [5] | composite z-score [6] | composite z-score [7] | z-score [8] | composite z-score [9] | composite z-score [10] |
| --- | --- | --- | --- | --- | --- | --- | --- | --- | --- | --- |
| O=C1N[C@@H](Cc2ccccc2)C(=O)N2[C@@H]1C[C@@H](C(=O)O)[C@H]2c1ccc(O)cc1 | 0.106 | 0.726 | -0.0773 | 0.473 | 0.0865 | 1.77 | 1.37 | 4.65 (inactive) | 0.661 | -0.257 |
| COC(=O)C1=CC(CCCO)=CC(C)N(Cc2cccc(OC(F)(F)F)c2)C=C1C(=O)OC (stereo not given) | -0.385 | -0.383 | -0.0667 | 0.157 | 0.412 | 2.05 | 1.21 | -0.181 (inactive) | 0.577 | -0.0994 |
| COc1cc(NN2C(C(O)C3CCCCC3)C=CC3C(=O)N(C)C(=O)C32)cc(OC)c1OC (stereo not given) | 0.322 | 0.054 | 0.162 | 0.306 | 1.59 | 1.65 | 1.21 | 0.391 (inactive) | 0.479 | 0.0877 |
| Cc1ccc(S[C@]2(C(=O)NC(C)C)CC(=O)N(C(C)C)[C@@H]2c2ccc(CO)cc2I)cc1 | -0.244 | -0.242 | -0.0272 | 0.145 | 0.0213 | 0.637 | 1.05 | -0.13 (inactive) | -0.198 | 0.0749 |
| CC(C)CNC(=O)[C@@]1(C)c2ccccc2C(=O)N(Cc2cc(C(F)(F)F)cc(C(F)(F)F)c2)[C@H]1c1ccc(CO)cc1 | 0.0317 | 0.0213 | -0.178 | -0.278 | -0.474 | -0.12 | 0.492 | -1.43 (inactive) | -0.635 | 0.0156 |
| CCCNC(=O)[C@@]1(C)c2ccccc2C(=O)N(Cc2ccccc2)[C@H]1c1ccc(CO)cc1 | 1.93 | -0.685 | 0.12 | 1.32 | -1.28 | 1.97 | 0.974 | -1.98 (inactive) | 0.476 | 0.106 |
| CN1C(=O)C2C=CC(C(O)c3ccc(F)cc3)N(NC(=O)OC(C)(C)C)C2C1=O (stereo not given) | -0.179 | -0.598 | 0.0505 | 0.257 | 1 | 1.68 | 1.38 | 0.186 (inactive) | 0.734 | -0.0464 |
| C=CCN1C(=O)[C@]2(O[C@H](CCO)[C@@H]([Si](C)(C)c3ccc(OC)cc3)[C@@H]2C)c2cc(NC(=O)c3ccc(OC)cc3)ccc21 | -0.429 | 0.421 | -0.105 | 0.3 | 0.384 | 0.686 | 1.09 | -3.52 (inactive) | 0.346 | -0.204 |
| COC(=O)[C@@]1(Cc2ccccc2CN=[N+]=[N-])N=C(c2ccc(OCCCO)cc2)O[C@H]1c1ccccc1CN=[N+]=[N-] | 0.629 | -0.43 | -0.0457 | 0.0746 | -0.733 | 0.846 | 1.22 | -1.23 (inactive) | -0.574 | -0.226 |
| C#C[C@@H](CC)O[Si](C#CCCCC#N)(C(C)C)C(C)C | 0.0465 | 0.934 | -0.0891 | -0.146 | -0.604 | 0.873 | 0.74 | -0.0405 (inactive) | -0.241 | -0.236 |
| O=c1cccc(-c2ccco2)o1 | -0.539 | 0.336 | -0.132 | 0.694 | 0.386 | 0.904 | 0.498 | 0.557 (inactive) | 0.0153 | -0.0994 |
| CN(C)C(=O)[C@@]1(Cc2ccccc2)COC(c2ccc(OCCCO)cc2)=N1 | 0.862 | -0.111 | 0.0412 | -0.055 | -0.266 | 1.81 | 0.61 | -0.698 (inactive) | -0.341 | 0.217 |
| [N-]=[N+]=NCc1ccccc1[C@H]1OC(c2ccc(OCCCO)cc2)=N[C@@]1(Cc1ccccc1)C(=O)NCCN1CCOCC1 | -0.714 | 0.614 | -0.0627 | 1.09 | 1.49 | 1.34 | 1.23 | -0.731 (inactive) | 0.213 | -0.0994 |
| O=C1OCCC/C=C\[C@H]2OC34C=CCN(c5ccc6ccccc6c5)C(=O)[C@H]3N(CCCO)C(=O)[C@@H]4C12 (stereo not given in full) | -0.0204 | 0.994 | -0.101 | -0.316 | -0.631 | 0.437 | 0.626 | 1.2 (inactive) | -0.72 | -0.12 |
| C=CCC(OC(C)=O)[C@@H]1[C@@H](N(Cc2ccc(-c3cccc(C(F)(F)F)c3)o2)C(=O)c2ccc(C)cc2)c2cc(OCCCO)ccc2N1C(=O)Cc1ccc(OC)cc1 (stereo not given in full) | 0.002 | -0.315 | -0.0639 | 0.0732 | -0.489 | -0.0798 | -0.986 | -0.287 (inactive) | 0.382 | 0.0373 |
| COCCOC(=O)N1C(=O)[C@@]2(c3cc(C#CCNC(N)=O)ccc31)[C@H](c1ccc(OCCO)cc1)N1[C@H](c3ccccc3)[C@H](c3ccccc3)OC(=O)[C@H]1[C@@H]2C(N)=O | 0.423 | 0.278 | 0.0541 | 0.913 | 1.49 | 0.897 | 0.809 | 0.47 (inactive) | 0.715 | 0.351 |
| COC(=O)C(CC#Cc1ccc2c(c1)[C@]1(C(=O)N2)[C@H](c2ccc(OCCO)cc2)N2[C@H](c3ccccc3)[C@H](c3ccccc3)OC(=O)[C@H]2[C@@H]1C(=O)N1CCN(c2ncccn2)CC1)C(=O)OC | -0.505 | 1.01 | 0.0275 | 1.12 | 1.51 | 0.746 | 1.27 | 1.45 (inactive) | 0.643 | 0.386 |
| COCCOC(=O)N1C(=O)[C@@]2(c3cc(C#CCC(C(=O)OC)C(=O)OC)ccc31)[C@H](c1ccc(O)cc1)N1[C@H](c3ccccc3)[C@H](c3ccccc3)OC(=O)[C@H]1[C@@H]2C(=O)NC[C@H](O)c1ccccc1 | -0.32 | 0.63 | 0.0521 | 0.144 | 0.147 | 1.12 | 1.04 | 1.15 (inactive) | 0.169 | 0.0749 |
| Cc1ccc(F)cc1S(=O)(=O)N[C@@H]1CCN(Cc2cccc3[nH]ccc23)C1 | 1.05 | 0.871 | -0.0894 | 0.513 | 0.37 | 1.38 | 0.379 | -0.762 (inactive) | -0.0112 | -0.0994 |
| C=C(/C(=C/C[C@@H](OC(=O)c1ccncc1)c1cccc(OCCO)c1)c1cnc2ccccc2c1)C(C)C | 0.21 | 0.375 | -0.123 | 1.15 | 1.22 | 0.788 | 1.17 | 2.61 (inactive) | 0.573 | -0.116 |
| COCC1=C2[C@@H](CCc3ccccc3)OB(O)C[C@@H]2[C@@H]2C(=O)N(C)C(=O)[C@@H]2C1 | -0.136 | 0.0288 | -0.164 | 0.511 | 0.21 | -0.295 | 0.843 | -3.25 (inactive) | -0.0464 | -0.0618 |
| C=CCNC(=O)[C@@H]1[C@H]2C(=O)O[C@H](c3ccccc3)[C@H](c3ccccc3)N2[C@H](c2ccc(OCCO)cc2)[C@@]12C(=O)N(C(=O)OCCOC)c1ccc(C#CCCO)cc12 | -0.209 | -0.28 | -0.0203 | 0.508 | 1.33 | 1.24 | 1.19 | -0.0789 (inactive) | 0.273 | -0.164 |
| CCOC(=O)C1=C[C@@H](C(C)(C)C)N(S(=O)(=O)c2ccc(C)cc2)[C@H]1c1cccc(Cl)c1 | -0.308 | 0.314 | 0.0526 | 0.666 | 1.54 | 0.831 | 0.979 | -2.24 (inactive) | 0.799 | -0.14 |
| C=CCNC(=O)[C@@H]1[C@H]2C(=O)O[C@H](c3ccccc3)[C@H](c3ccccc3)N2[C@H](c2ccc(O)cc2)[C@@]12C(=O)Nc1ccc(C#CCC(C(=O)OC)C(=O)OC)cc12 | -0.174 | 0.198 | -0.18 | 0.163 | 0.162 | 0.749 | 0.95 | 1.03 (inactive) | 0.249 | 0.0623 |
| CC(C)C[C@@H]1NC(=O)[C@H]2C[C@@H](C(=O)NCCCCCN)[C@@H](c3cccc(OCCO)c3)N2C1=O | 0.721 | -0.1 | -0.107 | 0.0414 | -0.182 | 0.896 | 1.24 | -0.599 (inactive) | -0.565 | -0.0645 |
| C=C(/C(=C/C[C@@H](OC(C)=O)c1ccc(OCCO)cc1)c1cc(C(=O)OC)ccc1OC)C(C)C | -0.247 | 0.239 | -0.155 | 0.29 | 0.355 | 1.67 | 0.945 | 2.89 (inactive) | -0.034 | 0.0024 |
| C=C(COC)/C(=C/C[C@H](OC(C)=O)c1cccc(OCCO)c1)c1cnc2ccccc2c1 | -0.194 | 0.569 | -0.0325 | 1.05 | 1.26 | 0.743 | 1.11 | 1.46 (inactive) | 0.654 | 0.107 |
